Assay results taken from ChEMBL document CHEMBL1201862, “PubChem BioAssay data set” (2004).
These assays gave more results; the selection is not random.

Target: T1, Protein RecA (Mycobacterium tuberculosis) (UniProt P9WHJ3)
T1 sequence (whole entry): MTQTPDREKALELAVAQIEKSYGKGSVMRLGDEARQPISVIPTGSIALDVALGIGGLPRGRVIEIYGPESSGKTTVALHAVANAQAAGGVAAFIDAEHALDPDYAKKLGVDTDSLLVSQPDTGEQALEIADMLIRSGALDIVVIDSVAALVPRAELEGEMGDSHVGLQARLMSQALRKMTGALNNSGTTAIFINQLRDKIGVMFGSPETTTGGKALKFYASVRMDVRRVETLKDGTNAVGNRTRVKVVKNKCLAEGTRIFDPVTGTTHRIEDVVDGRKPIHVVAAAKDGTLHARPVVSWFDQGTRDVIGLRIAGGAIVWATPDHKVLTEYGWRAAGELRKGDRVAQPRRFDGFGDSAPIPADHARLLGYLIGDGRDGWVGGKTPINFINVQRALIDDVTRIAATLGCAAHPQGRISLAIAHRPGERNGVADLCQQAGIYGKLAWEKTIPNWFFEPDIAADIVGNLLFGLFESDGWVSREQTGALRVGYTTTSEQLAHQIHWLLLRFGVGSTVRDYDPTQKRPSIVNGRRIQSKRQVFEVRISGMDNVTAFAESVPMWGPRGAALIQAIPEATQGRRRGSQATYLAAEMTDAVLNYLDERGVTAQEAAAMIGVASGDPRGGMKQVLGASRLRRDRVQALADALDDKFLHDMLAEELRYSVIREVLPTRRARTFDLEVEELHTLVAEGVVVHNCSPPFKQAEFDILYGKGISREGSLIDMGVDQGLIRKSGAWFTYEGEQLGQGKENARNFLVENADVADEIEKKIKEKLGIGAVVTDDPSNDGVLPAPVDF
Test: M. tuberculosis H37Rv growth inhibition, dose response, strain H37Rv (AID 489010); call rule not given here;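 further: whole Mycobacterium tuberculosis cells grown in culture and not purified RecA protein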
Assay type: functional

| SMILES | IC90 |
| --- | --- |
| O=C1NC(=S)N(C2CCCCC2)C(=O)/C1=C/NNC(=O)c1ccccc1O | > 100 µM (active) |
| O=C(CCl)Nc1cn(-c2ccccc2)nc1-c1ccc(F)cc1 | 49.8 µM (active) |
| CN(C1=C(NC(=O)c2ccccc2)C(=O)c2ccccc2C1=O)C1CCS(=O)(=O)C1 (stereo not given) | > 100 µM (active) |
| CCC(C)[C@@H](NC(=O)OC(C)(C)C)c1nnc(S(=O)(=O)Cc2cccc(C)c2)o1 (stereo not given in full) | > 100 µM (active) |
| Cc1ccc(Sc2ccc(NC(=O)CCl)cc2)cc1C | 52.4 µM (active) |
| Cc1sc2ncnc(Sc3nnnn3-c3ccccc3)c2c1C | > 100 µM (active) |
| CC(=O)n1cc(N(C(=O)CCl)c2ccccc2)c2ccccc21 | 5.8 µM (active) |
| CSc1nnc(NC(=O)c2nc(S(=O)(=O)Cc3cccc(C)c3)ncc2Cl)s1 | 44.7 µM (active) |
| Cc1ccc(CS(=O)(=O)c2ncc(Cl)c(C(=O)Nc3nnc(C(C)C)s3)n2)cc1 | > 100 µM (active) |
| CC(=O)n1cc(N(C(=O)CCl)c2ccc([N+](=O)[O-])cc2)c2ccccc21 | 8.94 µM (active) |
| C=CCOc1ccccc1CN(C(=O)CCl)c1ccc2c(c1)OCO2 | 8.42 µM (active) |
| COC(=O)c1sc(-c2ccc(C(C)(C)C)cc2)cc1NC(=O)/C=C/C(=O)O | 42.7 µM (active) |
| CC(=O)n1cc(N(C(=O)CCl)c2ccc(C)cc2)c2ccccc21 | 5.03 µM (active) |
| Cc1ccc(N(C(=O)CCl)C(C(=O)NC2CCCCC2)c2cccnc2)cc1C (stereo not given) | 30.1 µM (active) |
| Cc1ccc2c(c1)c1c3n2CCN(C(=O)CCl)C3CCC1 (stereo not given) | 8.43 µM (active) |
| Cc1nn(-c2ccccc2)c(Cl)c1CN(C(=O)CCl)c1cccc2ccccc12 | 35.5 µM (active) |
| Cc1ccc(N(NC(=O)C(O)(c2ccccc2)c2ccccc2)C(=O)CCl)cc1 | 27.4 µM (active) |
| CN1C(=O)C(=C2CC(c3ccccc3)N(C(=O)CCl)N2)C(=O)N(C)C1=O (stereo not given) | > 100 µM (active) |
| Cc1oc2c(c1C(=O)NCc1cccnc1)C(=O)c1ccccc1C2=O | < 0.2 µM (active) |
| CCN(CC)CCNC(=O)c1ccc2c(c1NCCO)C(=O)c1ccccc1C2=O | > 100 µM (active) |
